Reference: PubChem BioAssay (NCATS)
Values joined by “and” are separate entries in the source; they are usually repeats but may differ in a detail not shown here. Equal entries are not always repeated. Inconclusive results are not listed. Some compounds were tested as several samples or in several runs, with calls that do not always agree. Active and inactive are the calls of the source. Calls follow the shape of the dose curve; as a rule, active = well fitted inhibition curve with a large enough effect; inconclusive = small, poorly fitted or top-dose-only effect; inactive = flat fitted curve, though single readings scatter.

System: CRL-7250
Experiment: Cytotoxic Profiling of Annotated Libraries Using Quantitative High-Throughput Screening (AID 1296008); also: nearly all actives have a fitted effect of over 60% in size
Conditions: Five cell lines viability, CellTiter-Glo ATP luminescence, 48-72 h; max response: active compounds read low
Procedure, shortened: (§1)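 Cells exposed to compounds for 48 or 72 hr at 37 degrees Celsius. Viability read as ATP-coupled luminescence with CellTiter-Glo after 10 min at room temperature.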
% is scaled to controls: 0 for no effect and ±100 for the full control effect; potency is read from the fitted curve at half-maximal effect.

Question: With `C[C@]12Cc3cn[nH]c3C[C@@H]1CC[C@@H]1[C@H]2CC[C@@]2(C)[C@H]1CC[C@]2(C)O` as the molecule, how does the max response read?
Answer: 3.97% (inactive)

Question: For `O=c1cccc2n1CC1CNC[C@H]2C1`, which max response is on record?
Answer: -0.274% (inactive)

Question: With `COc1ccc(CC2NCCc3cc(OC)c(OC)cc32)cc1OC` (stereo not given) as the molecule, how does the max response read?
Answer: -3.56% (inactive)

Question: With `Cc1ccccc1-n1c(Cn2cnc3c(N)ncnc32)nc2cccc(C)c2c1=O` as the molecule, how does the Potency read?
Answer: 833 nM (active)

Question: Which max response does the source give for `C[C@]12CC[C@@H]3[C@@H](CCC4=CC(=O)CC[C@@H]43)[C@@H]1CC[C@@H]2OC(=O)CCc1ccccc1` here?
Answer: 1.37% (inactive)

Question: How did the Potency turn out when `CCNC(=O)C[C@@H]1N=C(c2ccc(Cl)cc2)c2cc(OC)ccc2-n2c(C)nnc21` was run?
Answer: 1.32 µM (active) and 1.3 µM (active)

Question: With `CC1=C(C(=O)O)N2C(=O)[C@@H](N)[C@H]2SC1` as the molecule, how does the outcome read?
Answer: inactive

Question: Which max response does the source give for `CC(C)(C)NC[C@H](O)c1ccc(O)cc1Cl` here?
Answer: -2.25% (inactive)

Question: Which max response does the source give for `Cc1nc(-c2ccc(-c3ccc(C(=O)N4CCc5cc6c(cc54)C4(CCN(C)CC4)CO6)cc3)c(C)c2)no1` here?
Answer: -11.3% (inactive)

Question: For `C[C@H]1CCCC=CC2C[C@H](O)C[C@@H]2[C@H](O)C=CC(=O)O1` (stereo not given in full), which max response is on record?
Answer: -95.9% (inactive)

Question: For `CCN(CC)C(=O)c1ccc(C2=CC3(CCNCC3)Oc3cccc(O)c32)cc1`, which max response is on record?
Answer: 3.09% (inactive) and -1.02% (inactive)

Question: For `Nc1ccc(Cl)cc1N`, which max response is on record?
Answer: -5.38% (inactive)

Question: With `C[C@@H]1O[C@@H](O[C@@H]2C=C3CC[C@@H]4[C@@H](CC[C@]5(C)[C@H](c6ccc(=O)oc6)CC[C@@]45O)[C@@]3(C)CC2)[C@H](O)[C@H](O)[C@H]1O` as the molecule, how does the Potency read?
Answer: 11.8 nM (active)

Question: How did the max response turn out when `CCC(=O)OC1CCC2C3CCC4=CC(=O)CC[C@@]4(C)C3CC[C@]12C` (stereo not given in full) was run?
Answer: -4.7% (inactive)

Question: Which max response does the source give for `COc1ccc2c(c1)[C@]13CCCCC1C(C2)N(C)CC3` (stereo not given in full) here?
Answer: 4.77% (inactive)

Question: How did the outcome turn out when `O=C1C(I)=CC(=C(c2cc(I)c(O)c(I)c2)c2ccccc2C(=O)O)C=C1I` was run?
Answer: inactive

Question: `Fc1cc(Br)ccc1CBr` was tested. Which max response did it give?
Answer: -5.31% (inactive)

Question: For `O=S(=O)(O)C(F)(F)C(F)(F)C(F)(F)C(F)(F)C(F)(F)C(F)(F)C(F)(F)C(F)(F)F`, which max response is on record?
Answer: -8.73% (inactive)

Question: How did the outcome turn out when `C=C[C@@H]1CN2CCC1C[C@H]2[C@H](O)c1ccnc2ccccc12` (stereo not given in full) was run?
Answer: inactive

Question: `CCNC(=O)CC1N=C(c2ccc(Cl)cc2)c2cc(OC)ccc2-n2c(C)nnc21` (stereo not given) was tested. Which Potency did it give?
Answer: 1640 nM (active)

Question: What about the max response of the same molecule?
Answer: -29.2% (inactive) and -3.83% (inactive)

Question: `Cc1[nH]nc2ccc(-c3cncc(OC[C@@H](N)Cc4c[nH]c5ccccc45)c3)cc12` was tested. Which Potency did it give?
Answer: 935 nM (active) and 2.06 µM (active)

Question: `CC(C)Oc1cccc(NC(=O)c2ccccc2C(F)(F)F)c1` was tested. Which Potency did it give?
Answer: 54500 nM (active)

Question: `Cc1ccccc1-n1c(Cn2ncc3c(N)ncnc32)nc2cccc(C)c2c1=O` was tested. Which max response did it give?
Answer: -1.16% (inactive)

Question: And the outcome?
Answer: inactive

Question: `NC1CC1c1ccccc1` (stereo not given) was tested. Which max response did it give?
Answer: -3.17% (inactive)

Question: For `COc1cccc2c1[C@]13CCN(CC4CC4)[C@H](C2)[C@]1(OC)CCC(=O)C3`, which outcome is on record?
Answer: inactive

Question: `c1cc2c(cc1[C@H]1OC[C@H]3[C@H]1CO[C@H]3c1ccc3c(c1)OCO3)OCO2` was tested. Which max response did it give?
Answer: -11.7% (inactive)

Question: Which max response does the source give for `CC(C)N(CCNC(=O)CN1CCCC1=O)C(C)C` here?
Answer: 4.66% (inactive) and -0.977% (inactive)

Question: How did the max response turn out when `CSCC[C@@H](NC(=O)[C@@H](Cc1ccccc1)NC(=O)CNC(=O)CNC(=O)[C@@H](N)Cc1ccc(O)cc1)C(=O)O` was run?
Answer: 2.24% (inactive)

Question: With `CCOP(=O)(NC(C)C)Oc1ccc(SC)c(C)c1` (stereo not given) as the molecule, how does the max response read?
Answer: -0.0778% (inactive)

Question: How did the max response turn out when `C[C@@H]1[C@H](O)[C@@H](C)C=CC=CCCC=CC=CC=CC=C[C@H](O[C@H]2O[C@@H](C)[C@H](O)[C@@H](N)[C@@H]2O)CC2O[C@](O)(C[C@@H](O)[C@H](O)CC[C@@H](O)C[C@@H](O)C[C@@H](O)CC(=O)O[C@H]1C)C[C@H](O)[C@H]2C(=O)O` was run?
Answer: 4.08% (inactive)

Question: `CC1(C)CC/C(=C/c2ccc(Cl)cc2)C1(O)Cn1cncn1` (stereo not given) was tested. Which max response did it give?
Answer: -5.73% (inactive)

Question: With `CC(C)N[C@@H]1CCn2c(=O)[nH]c3cccc(c32)[C@@H]1O` as the molecule, how does the outcome read?
Answer: inactive

Question: Which results are given for `CC(=O)N(C)c1cccc(-c2ccnc3c(C(=O)c4cccs4)cnn23)c1`?
Answer: max response: -13.2% (inactive); outcome: inactive

System: HEK293
Experiment: as above
Conditions: Five cell lines viability, CellTiter-Glo ATP luminescence, 48-72 h; max response: active compounds read low
Procedure, shortened: as §1

Question: How did the max response turn out when `O=c1cccc2n1CC1CNC[C@H]2C1` was run?
Answer: -2.71% (inactive)

Question: With `C[C@]12CC[C@@H]3[C@@H](CCC4=CC(=O)CC[C@@H]43)[C@@H]1CC[C@@H]2OC(=O)CCc1ccccc1` as the molecule, how does the outcome read?
Answer: inactive

Question: Which outcome does the source give for `CC1=C(C(=O)O)N2C(=O)[C@@H](N)[C@H]2SC1` here?
Answer: inactive

Question: How did the max response turn out when `Cc1nc(-c2ccc(-c3ccc(C(=O)N4CCc5cc6c(cc54)C4(CCN(C)CC4)CO6)cc3)c(C)c2)no1` was run?
Answer: 4.59% (inactive)

Question: How did the Potency turn out when `C[C@@H]1O[C@@H](O[C@@H]2C=C3CC[C@@H]4[C@@H](CC[C@]5(C)[C@H](c6ccc(=O)oc6)CC[C@@]45O)[C@@]3(C)CC2)[C@H](O)[C@H](O)[C@H]1O` was run?
Answer: 16.6 nM (active)

Question: Which outcome does the source give for `CCC(=O)OC1CCC2C3CCC4=CC(=O)CC[C@@]4(C)C3CC[C@]12C` (stereo not given in full) here?
Answer: inactive

Question: With `COc1ccc2c(c1)[C@]13CCCCC1C(C2)N(C)CC3` (stereo not given in full) as the molecule, how does the outcome read?
Answer: inactive

Question: For `Fc1cc(Br)ccc1CBr`, which max response is on record?
Answer: -1.72% (inactive)

Question: With `Cc1[nH]nc2ccc(-c3cncc(OC[C@@H](N)Cc4c[nH]c5ccccc45)c3)cc12` as the molecule, how does the Potency read?
Answer: 132 nM (active) and 103 nM (active)

Question: How did the outcome turn out when `NC1CC1c1ccccc1` (stereo not given) was run?
Answer: inactive

Question: How did the outcome turn out when `COc1cccc2c1[C@]13CCN(CC4CC4)[C@H](C2)[C@]1(OC)CCC(=O)C3` was run?
Answer: inactive

Question: With `c1cc2c(cc1[C@H]1OC[C@H]3[C@H]1CO[C@H]3c1ccc3c(c1)OCO3)OCO2` as the molecule, how does the outcome read?
Answer: inactive

Question: `CSCC[C@@H](NC(=O)[C@@H](Cc1ccccc1)NC(=O)CNC(=O)CNC(=O)[C@@H](N)Cc1ccc(O)cc1)C(=O)O` was tested. Which max response did it give?
Answer: 3.52% (inactive)

Question: How did the max response turn out when `C[C@@H]1[C@H](O)[C@@H](C)C=CC=CCCC=CC=CC=CC=C[C@H](O[C@H]2O[C@@H](C)[C@H](O)[C@@H](N)[C@@H]2O)CC2O[C@](O)(C[C@@H](O)[C@H](O)CC[C@@H](O)C[C@@H](O)C[C@@H](O)CC(=O)O[C@H]1C)C[C@H](O)[C@H]2C(=O)O` was run?
Answer: 2.42% (inactive)
